Results on six compounds are retold here after PubChem BioAssay (NCI).

Among the test systems are NCI-H23 lung; NCI-H226 lung; NCI-H322M lung; HOP-62 NSCLC; NCI-H460 lung; HOP-92 NSCLC; NCI-H522 lung; A549/ATCC NSCLC; 786-0 renal; COLO 205 colon; DU-145 prostate; K-562 leukemia; MALME-3M melanoma; MDA-MB-231 breast; RXF 393 renal; SF-268 CNS; SF-295 CNS; SF-539 CNS; UACC-257 melanoma; M14 melanoma.
What all share (assay): NCI-60 one-dose screen, 48 h (100 = growth as untreated, 0 = no growth, -100 = all killed)
Common to all, as to conditions: 10 µM unless noted

This is part of a sample that, as a whole, favours compounds with a hit. Of some 83,000 tested, about 20% had one in any assay.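 Negative percent growth values reflect cell death: -40 means 40% of the cells present at the start died, and -100 means all died.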 Values without a mark were called inactive. The source made the active and inactive calls. Rule for the calls: active = growth percent below 10; inactive = the rest.

For the compound `COc1ccc(S(=O)(=O)n2cc(C3OC(c4cc(OC)c(OC)c(OC)c4)=NN3C(C)=O)c3ccccc32)cc1OC` (stereo not given), the growth in the assay on NCI-H23 lung is 79.5%; with NCI-H226 lung, 93.2%; in the assay on NCI-H322M lung it was 98%; in the assay with HOP-62 NSCLC, 78.1%; in the assay on NCI-H460 lung, 97.1%; with HOP-92 NSCLC it was 63.9%. Further, the growth with NCI-H522 lung was 84%; in the assay with A549/ATCC NSCLC it was 98.3%; with 786-0 renal, 86.3%; in the assay with COLO 205 colon, 127%; in the assay on DU-145 prostate it was 145%; in the assay on K-562 leukemia, 64.4%. In addition, the growth with MALME-3M melanoma was 104%; in the assay with MDA-MB-231 breast, 82.6%; in the assay with RXF 393 renal, 89.3%; in the assay on SF-268 CNS it was 108%; in the assay on SF-295 CNS it was 93%; in the assay with SF-539 CNS, 89.1%. In addition, the growth with UACC-257 melanoma is 87.9%; with M14 melanoma it was 98.1%.

Take `C=C1C(=O)O[C@H]2[C@H]1CC/C(COC(=O)CSCC(=O)OC/C1=C/CC[C@@]3(C)O[C@H]3[C@H]3OC(=O)C(=C)[C@@H]3CC1)=C\CC[C@@]1(C)O[C@@H]21`: the growth is 58.1% with NCI-H23 lung; 91.6% in the assay on NCI-H226 lung; 90.7% in the assay with NCI-H322M lung; 92.7% in the assay on HOP-62 NSCLC; 73.9% in the assay with NCI-H460 lung; -16.9% (active) with HOP-92 NSCLC. Also, the growth is -69.7% (active) with NCI-H522 lung; 72.8% in the assay with A549/ATCC NSCLC; 7.49% (active) in the assay with 786-0 renal; -54.9% (active) in the assay on COLO 205 colon; 50.3% with DU-145 prostate; 9.77% (active) with K-562 leukemia. Also, the growth in the assay on MALME-3M melanoma was -10.3% (active); in the assay with MDA-MB-231 breast it was -16.8% (active); with RXF 393 renal, -86.3% (active); with SF-268 CNS, 57.8%; with SF-295 CNS, 88.1%; with SF-539 CNS it was 19.3%. For the same compound, the results for the growth in the assay with UACC-257 melanoma and with M14 melanoma were 9.23% (active) and 1.21% (active), respectively.

As for `CCc1cccc2c1S/C(=C/c1ccc(OC)cc1)C2=O`, the growth was 50.1% in the assay with NCI-H23 lung; 85.7% in the assay with NCI-H226 lung; 86.7% in the assay on NCI-H322M lung; 45.4% with HOP-62 NSCLC; 56% with NCI-H460 lung; 72.2% in the assay with HOP-92 NSCLC. Moreover, the growth in the assay with NCI-H522 lung was 42.7%; with A549/ATCC NSCLC, 89%; in the assay on 786-0 renal, 63.6%; in the assay on COLO 205 colon it was 105%; in the assay with DU-145 prostate it was 49.5%; in the assay on K-562 leukemia it was 11.2%. For the same compound, the growth with MALME-3M melanoma was 51.7%; in the assay with MDA-MB-231 breast, 46.5%; in the assay on RXF 393 renal, 40.1%; in the assay with SF-268 CNS, 64.5%; in the assay with SF-295 CNS, 62.9%; in the assay with SF-539 CNS, 8.87% (active). Also, the growth with UACC-257 melanoma is 72.6%; with M14 melanoma, 28.3%.

Turning to `COc1cc2oc(-c3ccc(O)cc3)cc(=O)c2c(O)c1-c1c(OC)cc(O)c2c(=O)cc(-c3ccc(O)cc3)oc12`, the growth in the assay on NCI-H23 lung is 31.9%; with NCI-H226 lung it was 70.8%; with NCI-H322M lung, 28.8%; with HOP-62 NSCLC it was 27%; in the assay on NCI-H460 lung, 11.8%; in the assay on HOP-92 NSCLC, 62.3%. Also, the growth in the assay on NCI-H522 lung is 45.8%; in the assay with A549/ATCC NSCLC it was 69.8%; in the assay on 786-0 renal it was 48.8%; with COLO 205 colon it was 67.5%; with DU-145 prostate, 53.5%; with K-562 leukemia, 44.5%. Moreover, the growth in the assay on MALME-3M melanoma is 63.2%; in the assay with MDA-MB-231 breast, 48.5%; with RXF 393 renal it was -44.1% (active); in the assay with SF-268 CNS, 12.8%; with SF-295 CNS it was 67.1%; with SF-539 CNS, 18%. Moreover, the growth in the assay on UACC-257 melanoma is 91.5%; in the assay on M14 melanoma, 28%.

For `CCS(=O)(=O)c1ncnc2nc[nH]c12`, the growth in the assay with NCI-H23 lung is 111%; with NCI-H226 lung, 94.2%; in the assay on NCI-H322M lung, 106%; with HOP-62 NSCLC, 93.5%; with NCI-H460 lung, 105%; with HOP-92 NSCLC, 77.1%. For the same compound, the growth with NCI-H522 lung is 65.4%; in the assay with A549/ATCC NSCLC, 89.4%; in the assay with 786-0 renal it was 95%; in the assay on COLO 205 colon it was 102%; in the assay on DU-145 prostate it was 112%; in the assay with K-562 leukemia, 101%. In addition, the growth with MALME-3M melanoma is 106%; in the assay with MDA-MB-231 breast, 111%; in the assay with RXF 393 renal, 113%; in the assay on SF-268 CNS it was 104%; in the assay on SF-295 CNS, 99.8%; with SF-539 CNS, 95.1%. Moreover, the growth is 93.1% in the assay with UACC-257 melanoma and 88.1% with M14 melanoma.

As to `CCn1cnc2c1c(=O)[nH]c(=O)n2CC1CCC(CNS(=O)(=O)c2ccc(OC3CCOCC3)c(F)c2)CC1` (stereo not given), the growth is 57.5% in the assay with NCI-H23 lung; 55.7% in the assay with NCI-H226 lung; 66.7% in the assay with NCI-H322M lung; 36.5% with HOP-62 NSCLC; 72.6% with NCI-H460 lung; 31% with HOP-92 NSCLC. For the same compound, the growth in the assay with NCI-H522 lung was 39.4%; in the assay with A549/ATCC NSCLC, 54.9%; in the assay with 786-0 renal it was 47.4%; in the assay on COLO 205 colon, 45.3%; in the assay with DU-145 prostate, 76.8%; in the assay with K-562 leukemia, 39.2%. For the same compound, the growth in the assay on MALME-3M melanoma is 58.2%; in the assay on MDA-MB-231 breast, 47.8%; with RXF 393 renal, 53.1%; with SF-268 CNS, 82.8%; with SF-295 CNS it was 58.5%; in the assay with SF-539 CNS it was 54.7%. In addition, the results for the growth with UACC-257 melanoma and in the assay with M14 melanoma were 59.8% and 48.5%, respectively.
